The target in experiment [1] is Glutathione peroxidase 1 (Homo sapiens) (UniProt P07203). The experiment can be described thus: Primary qHTS Assay for Inhibitors of Recombinant Selenoprotein Glutathione Peroxidase 1 (GPX1) (AID 1845191). To be noted: recombinant GPX1, GR-coupled NADPH fluorescence, 15 min; series mostly up to 48.8 µM. In short, it runs like this:
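GPX1 10 nM, GR 100 nM, GSH 1 mM, NADPH 0.5 mM, CHP 0.5 mM (final). 30-min cpd preincubation, RT. Ex340/Em450 read t=0, t=15 min.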
Background: Quantitative high-throughput screening tests each substance at several concentrations.

The target of experiment [2] is Phospholipid hydroperoxide glutathione peroxidase GPX4 (Homo sapiens) (UniProt P36969). Kind of experiment: Primary qHTS Assay for Inhibitors of Recombinant Selenoprotein Glutathione Peroxidase 4 (GPX4) (AID 1845192). As to conditions: recombinant GPX4, GR-coupled NADPH fluorescence, 15 min; series mostly up to 50 µM. In short, it runs like this: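 qHTS, GR-coupled: GPX4 200 nM + cpd 30 min RT → GSH 1 mM, NADPH 0.5 mM, GR 100 nM → CHP 0.5 mM start; fluor 340/450 at t0 and t15 min; no-enzyme wells as control.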

This passage reports Potency results from PubChem BioAssay (NCATS).

Results filed as inconclusive are left out. Entries that show only a call come without a potency. Activity calls are given as the source filed them. Calls follow the shape of the dose curve; as a rule, active = well fitted inhibition curve with a large enough effect; inconclusive = small, poorly fitted or top-dose-only effect; inactive = flat fitted curve, though single readings scatter.
Also: nearly all actives have a fitted effect of over 65% in size.

Sequence of Glutathione peroxidase 1 (Homo sapiens) (P07203 whole entry, looked up): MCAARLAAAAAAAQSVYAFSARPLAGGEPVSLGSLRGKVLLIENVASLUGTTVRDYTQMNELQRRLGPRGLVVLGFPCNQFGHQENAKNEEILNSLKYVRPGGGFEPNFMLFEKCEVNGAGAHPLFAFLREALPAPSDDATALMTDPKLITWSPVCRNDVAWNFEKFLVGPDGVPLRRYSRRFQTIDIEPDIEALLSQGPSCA
Sequence of Phospholipid hydroperoxide glutathione peroxidase GPX4 (Homo sapiens) (P36969 whole entry, looked up): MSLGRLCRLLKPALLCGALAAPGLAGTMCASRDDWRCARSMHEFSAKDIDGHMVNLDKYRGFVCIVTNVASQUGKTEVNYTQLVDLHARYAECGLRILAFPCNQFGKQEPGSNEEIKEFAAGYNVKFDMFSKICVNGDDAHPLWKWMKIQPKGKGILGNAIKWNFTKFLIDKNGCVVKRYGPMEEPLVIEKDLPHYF

In the case of `CCCOC(=O)c1ccccc1`, the Potency entry in experiment [1] and in experiment [2] was “inactive” throughout.
With `O=c1cc(CO)occ1O`, the Potency entry in experiment [1] and in experiment [2] was “inactive” throughout.
As for `CN1CCCCC1CCN1c2ccccc2Sc2ccc(S(C)=O)cc21` (configuration not stated), the Potency result in experiment [1] and in experiment [2] was “inactive” throughout.
As for `C[C@H](N)[C@H](O)c1cccc(O)c1`, the Potency result in experiment [1] and in experiment [2] was “inactive” each time.
As to `NCC(=O)CCC(=O)O`, the Potency entry in experiment [1] and in experiment [2] was “inactive” in each case.
In the case of `O=C(O)[C@H](O)c1ccccc1`, the Potency result in experiment [1] and in experiment [2] was “inactive” each time.
On to `C[C@H]1O[C@H](O[C@H]2[C@H](O)[C@@H](O)[C@@H](O[C@H]3[C@H](O)[C@@H](O)[C@H](O)O[C@@H]3CO)O[C@@H]2CO)[C@H](O)[C@@H](O)[C@@H]1N[C@H]1C=C(CO)[C@@H](O)[C@H](O)[C@H]1O`, for which the Potency result in experiment [1] and in experiment [2] was “inactive” each time.
On to `CN1[C@@H]2CC[C@H]1CC(OC(=O)C(O)c1ccccc1)C2` (some centres not stated), for which the Potency entry in experiment [1] and in experiment [2] was “inactive” throughout.
On to `NS(=O)(=O)c1cc2c(cc1C(F)(F)F)NC(Cc1ccccc1)NS2(=O)=O` (configuration not stated), for which the Potency entry in experiment [1] and in experiment [2] was “inactive” throughout.
For the compound `Cn1cc[nH]c1=S`, the Potency entry in experiment [1] and in experiment [2] was “inactive” each time.
On to `C[C@@H]1CCN(C(=O)[C@H](CCCN=C(N)N)NS(=O)(=O)c2cccc3c2NC[C@H](C)C3)[C@@H](C(=O)O)C1`, for which the Potency entry in experiment [1] and in experiment [2] was “inactive” each time.
`Cc1cc(O)cc2c1O[C@](C)(CCC[C@H](C)CCC[C@H](C)CCCC(C)C)CC2`: the Potency result in experiment [1] and in experiment [2] was “inactive” throughout.
Take `CC[C@@]1(c2ccccc2)NC(=O)N(C)C1=O`: the Potency entry in experiment [1] and in experiment [2] was “inactive” throughout.
Turning to `CC1(C)[C@@H]2CC[C@@]1(C)C(=O)C2`, the Potency result in experiment [1] and in experiment [2] was “inactive” throughout.
Consider `Cc1ncc(COP(=O)(O)O)c(C=O)c1O`, for which the Potency entry in experiment [1] and in experiment [2] was “inactive” throughout.
Consider `O=C(O)Cc1sc(-c2ccccc2)nc1-c1ccc(Cl)cc1`, for which the Potency result in experiment [1] and in experiment [2] was “inactive” each time.
